# Measurements from PubChem BioAssay (NCATS).
# Results filed as inconclusive are left out. Calls of active or inactive are those of the source. Unless noted, calls follow the shape of the dose curve; as a rule, active = well fitted curve in the direction sought with a large enough effect; inconclusive = small, poorly fitted or top-dose-only effect, or another doubt; inactive = no such curve, though single readings can be large; an effect the other way counts as inactive or inconclusive.
# Key:
# [1] = test system: HIV-1 nucleocapsid protein NCp7 (binding to TG oligonucleotide); assay: HIV Nucleocapsid (AID 346; call rule not given here;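 also: potency is read from the fitted curve at half-maximal effect; potency is for inhibitors that block NC binding and lower polarization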); conditions: HIV-1 NC / fluorescein-TGTGTGTG probe, fluorescence polarization
# How it was run: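 Fluorescence polarization readout: labelled TG4xF oligo (10 nM) with 100 nM nucleocapsid protein, high-salt (250mM NaCl) Hepes pH 7.5 buffer containing zinc and fresh reducing agents. Compounds added by pin tool; incubation 1 hr, room temperature.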
# [2] = target: Lysosomal acid glucosylceramidase (Homo sapiens) (UniProt P04062); assay: Glucocerebrosidase-p2 (AID 348; in the data active = potency below about 10 µM; also: potency is read from the fitted curve at half-maximal effect); conditions: purified GBA, blue fluorogenic substrate, 40 min
# How it was run: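 Normal human glucocerebrosidase (0.2 nM) with blue fluorogenic substrate (80 uM final) in citrate/phosphate pH 5.9 with 10mM sodium taurocholate, 0.01% tween-20; 40 min RT, NaOH/glycine stop; fluorescence Ex 365/Em 440; AC50 from a titration from 0.6 nM upwards.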
# [3] = AP1 Signaling Pathway (AID 357; active = well fitted curve in either direction with a large enough effect, not every such curve was filed as active;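 also: ME-180 reporter cells stimulated with EGF at its EC50 level; % is scaled to controls: 0 for no effect and ±100 for the full control effect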)
# How it was run: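 Cells are seeded overnight, exposed to compound titrations and an EC50 level of EGF for 5 hours at 37 °C, then loaded with CCF4 dye for 2.5 hours. Beta-lactamase activity under the AP-1 element is read as a blue/green ratio.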
# [4] = target: Cytochrome P450 1A2 (Homo sapiens) (UniProt P05177); assay: p450-cyp1a2 (AID 410; calls by dose curve; also: potency is read from the fitted curve at half-maximal effect)
# Chain of Cytochrome P450 1A2 (Homo sapiens) (P05177 whole entry, looked up): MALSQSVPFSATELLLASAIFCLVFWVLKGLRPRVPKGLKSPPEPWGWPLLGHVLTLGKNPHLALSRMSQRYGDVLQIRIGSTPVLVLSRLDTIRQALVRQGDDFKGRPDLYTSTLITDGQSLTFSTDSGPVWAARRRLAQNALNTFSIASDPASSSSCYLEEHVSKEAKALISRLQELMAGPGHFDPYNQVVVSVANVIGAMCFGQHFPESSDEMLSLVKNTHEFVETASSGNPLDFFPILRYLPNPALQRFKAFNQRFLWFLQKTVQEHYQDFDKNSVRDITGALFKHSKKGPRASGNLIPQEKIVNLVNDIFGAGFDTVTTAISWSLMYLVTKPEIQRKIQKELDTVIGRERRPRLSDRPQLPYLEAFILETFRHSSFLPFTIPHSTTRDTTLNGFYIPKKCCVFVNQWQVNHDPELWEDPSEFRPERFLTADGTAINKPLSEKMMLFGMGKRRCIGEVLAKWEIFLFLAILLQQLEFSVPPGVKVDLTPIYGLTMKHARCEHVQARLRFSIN
# How it was run: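 20nM CYP1A2, 100uM Luciferin-ME (=Km), 100mM KPO4; cpd 10 min RT; +NADPH regen, 60 min RT; stop/detect 20 min; luminescence. Normalized to furafylline 57 uM = full inhibition.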
# [5] = NFAT Signaling Pathway (AID 444; active = well fitted curve in either direction with a large enough effect, not every such curve was filed as active;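 also: carbachol stimulus at about its EC50 of 1 µM final; % is scaled to controls: 0 for no effect and ±100 for the full control effect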); conditions: Jurkat NFAT-bla M1, carbachol, beta-lactamase ratio, 5 h; at 7.69 µM (top of the series)
# How it was run: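 Jurkat cells with NFAT-driven β-lactamase reporter and co-expressed M1 receptor, stimulated with carbachol (final 1 uM, ~EC50), compound titration, 5 h at 37 °C. CCF4 loaded 1 h at RT; 460/530 nm ratio gave %activity and AC50.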
# [6] = target: Glucocorticoid receptor (Homo sapiens) (UniProt P04150); assay: GR-EFC Redistribution (AID 451; calls by dose curve; also: potency is read from the fitted curve at half-maximal effect); conditions: CHO-K1 GR-EFC translocation, beta-gal luminescence, 2 h
# Chain of Glucocorticoid receptor (Homo sapiens) (P04150 whole entry, looked up, the tested form may be a part): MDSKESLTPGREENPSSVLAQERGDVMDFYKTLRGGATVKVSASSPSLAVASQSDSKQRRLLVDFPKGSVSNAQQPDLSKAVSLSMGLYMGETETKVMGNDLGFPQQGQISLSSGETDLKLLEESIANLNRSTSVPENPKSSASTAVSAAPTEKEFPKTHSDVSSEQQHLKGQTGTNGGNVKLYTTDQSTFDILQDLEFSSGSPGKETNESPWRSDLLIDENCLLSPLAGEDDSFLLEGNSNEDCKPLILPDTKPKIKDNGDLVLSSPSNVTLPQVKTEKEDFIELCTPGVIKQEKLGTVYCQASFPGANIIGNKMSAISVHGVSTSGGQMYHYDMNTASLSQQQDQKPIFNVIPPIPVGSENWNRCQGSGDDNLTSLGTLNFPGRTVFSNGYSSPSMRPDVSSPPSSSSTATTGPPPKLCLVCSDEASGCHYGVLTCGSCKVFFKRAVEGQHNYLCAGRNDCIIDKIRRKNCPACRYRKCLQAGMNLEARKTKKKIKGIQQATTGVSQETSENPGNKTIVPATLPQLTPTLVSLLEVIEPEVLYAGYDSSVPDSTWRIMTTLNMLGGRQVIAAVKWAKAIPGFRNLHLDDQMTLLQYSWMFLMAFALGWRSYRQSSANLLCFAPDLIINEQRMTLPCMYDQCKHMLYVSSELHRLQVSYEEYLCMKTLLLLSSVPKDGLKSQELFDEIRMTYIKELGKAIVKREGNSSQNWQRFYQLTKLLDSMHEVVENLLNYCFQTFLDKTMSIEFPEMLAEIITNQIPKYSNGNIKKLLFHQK
# How it was run: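 CHO-K1 cells expressing nuclear EA and GR-ED fragments of b-gal; compounds titrated up to 46 uM final, 2 h at 37 C. GR nuclear translocation read as complemented b-gal luminescence after 1 h RT detection.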
# [7] = target: Mitogen-activated protein kinase 10 (Mus musculus) (UniProt Q61831); assay: JNK3 AlphaScreen Assay (AID 530; active = well fitted curve in either direction with a large enough effect, not every such curve was filed as active;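 also: kinase came from lysate of stimulated human HepG2 cells; signal reports phosphorylation of biotinylated GST-cJun 1-79 at Ser73 with 10 µM ATP; % is scaled to controls: 0 for no effect and ±100 for the full control effect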)
# How it was run: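 HepG2 lysate (IL-1b/TNFa pre-activated) + biotin-GST-cJun 1-79 + anti-pSer73 cJun; cpd titration, 15 min RT; ATP 10 uM start; Tris pH 7.6, MgCl2, DTT, vanadate; beads in EDTA buffer; AlphaScreen.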
# [8] = qHTS Assay for Lipid Storage Modulators (AID 1519; calls by dose curve); conditions: Drosophila S3 cells, BODIPY lipid droplet/cell ratio, laser cytometry, cells loaded with oleic acid
# How it was run: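 Cells seeded at 5,000 per well were treated with compounds over a concentration series and loaded with oleic acid (400 uM, as added). Lipid droplet fluorescence (488 nm excitation, 500-530 nm channel) was read by laser-scanning cytometry and normalized to 20 uM Triacsin C.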
# [9] = Counterscreen qHTS for small molecule stabilizers of the endoplasmic reticulum resident proteome: GLuc-NoTag assay (AID 1508627);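 also: SH-SY5Y cells given compound then 100 nM thapsigargin to empty ER calcium; 0% = thapsigargin alone and -100% = DMSO vehicle control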
# How it was run: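 Counterscreen line: SH-SY5Y-GLuc-NoTag. Seed, 5 h; compound, 19 h; thapsigargin 100 nM, 4 h; 37C/5% CO2. Readout: secreted GLuc luminescence, coelenterazine 0.07x final, no lysis.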
# [10] = Cell Viability qHTS for small molecule stabilizers of the endoplasmic reticulum resident proteome (AID 1508629); conditions: cell viability counter-screen, 100 nM thapsigargin for final 4 h;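 also: human SH-SY5Y neuroblastoma cells carrying the GLuc-SERCaMP reporter; compound exposure about 46 h in total before the viability read; % is scaled to controls: 0 for no effect and ±100 for the full control effect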
# [11] = target: Calcium and integrin-binding protein 1 (Homo sapiens) (UniProt Q99828); assay: Primary qHTS for Identification of Calcium Integrin Binding Protein 1 (CIB1) Competitor (AID 1508620)
# Chain of Calcium and integrin-binding protein 1 (Homo sapiens) (Q99828 whole entry, looked up): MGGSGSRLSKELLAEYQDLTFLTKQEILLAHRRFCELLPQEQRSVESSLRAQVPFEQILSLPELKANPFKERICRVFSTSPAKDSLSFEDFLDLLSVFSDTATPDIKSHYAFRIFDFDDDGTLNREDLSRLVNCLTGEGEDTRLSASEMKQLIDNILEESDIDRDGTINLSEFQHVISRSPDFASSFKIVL
# How it was run: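 Fluorescence polarization competition: GST-tagged CIB1 (1 uM final) preincubated with compound 15 min at room temperature, then FITC-labelled alphaIIb peptide (100 nM final) added. After 15 min at room temperature, polarization read at Ex 480/Em 540.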
# [12] = target: DNA repair nuclease/redox regulator APEX1 (Homo sapiens) (UniProt P27695); assay: qHTS Validation Assay for Inhibitors of the Human Apurinic/apyrimidinic Endonuclease 1 (APE1) (AID 1705)
# Chain of DNA repair nuclease/redox regulator APEX1 (Homo sapiens) (P27695 whole entry, looked up): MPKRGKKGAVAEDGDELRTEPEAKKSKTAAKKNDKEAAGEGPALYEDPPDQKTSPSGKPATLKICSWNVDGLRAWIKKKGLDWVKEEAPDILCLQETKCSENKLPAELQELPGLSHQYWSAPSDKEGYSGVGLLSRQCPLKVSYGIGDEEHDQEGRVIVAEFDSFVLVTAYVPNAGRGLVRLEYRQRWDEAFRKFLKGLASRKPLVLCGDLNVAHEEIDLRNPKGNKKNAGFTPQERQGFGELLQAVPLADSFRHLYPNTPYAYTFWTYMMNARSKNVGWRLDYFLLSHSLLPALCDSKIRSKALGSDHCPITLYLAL
# How it was run: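 Read-out: TAMRA fluorescence (525 nm ex, 598 nm em) from cleavage of a quenched THF abasic-site duplex, 50 nM final; activity taken as intensity change between third and first of three reads 60 s apart.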
# [13] = Counterscreen for APE1 Inhibitors: Fluorescent Dye Displacement Validation Assay (AID 1707);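 also: plate controls were ThO with dsDNA and no compound for no effect and ThO without dsDNA for full effect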
# How it was run: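 Signal: ThO fluorescence (ex 480 nm/em 540 nm) on binding 50 nM dsDNA; displacement by test compound reduces it. Conditions: 250 nM dye, 50 mM Tris-HCl pH7.5, 2 mM MgCl2, 50mM NaCl, 0.01% Tween-20.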
# [14] = target: Endonuclease 4 (Escherichia coli (strain K12)) (UniProt P0A6C1); assay: Counterscreen for APE1 Inhibitors: qHTS Validation Assay for Inhibitors of Endonuclease IV (AID 1708); also: % is scaled to controls: 0 for no effect and ±100 for the full control effect
# How it was run: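 Read-out: fluorescence rise (ex 525/em 598 nm) from incision of a TAMRA/BHQ-2 double-stranded THF abasic-site substrate (50 nM), measured kinetically; third-minus-first read difference gave reaction progress. Enzyme 2 nM.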
# [15] = qHTS for differential inhibitors of proliferation of Plasmodium falciparum line 7G8 (AID 1815);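 also: potency is read from the fitted curve at half-maximal effect; parasite growth measured after three days of incubation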
# [16] = qHTS for differential inhibitors of proliferation of Plasmodium falciparum line GB4 (AID 1816); conditions: Potency: Plasmodium falciparum GB4 proliferation inhibition;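 also: potency is read from the fitted curve at half-maximal effect; parasite growth measured after 72 h incubation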
# [17] = qHTS for differential inhibitors of proliferation of Plasmodium falciparum line 3D7 (AID 1876); also: potency is read from the fitted curve at half-maximal effect
# [18] = qHTS for differential inhibitors of proliferation of Plasmodium falciparum line D10 (AID 1877);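 also: potency is read from the fitted curve at half-maximal effect; parasites grown with compound for 72 h before DNA staining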
# [19] = qHTS for differential inhibitors of proliferation of Plasmodium falciparum line Dd2 (AID 1882); conditions: Potency: Plasmodium falciparum Dd2 proliferation inhibition; also: potency is read from the fitted curve at half-maximal effect; nearly all actives have a fitted effect of over 65% in size
# How it was run: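 RBC culture, 0.3% parasitemia / 2.5% Hct final; cpd added by pin tool in DMSO; 72 h, 37 C, 5% CO2; lysis buffer + SYBR Green I, o/n RT dark; FI 485/535; norm. to artemisinin 0.29 uM and DMSO.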
# [20] = qHTS for differential inhibitors of proliferation of Plasmodium falciparum line W2 (AID 1883); conditions: Potency: Plasmodium falciparum W2 proliferation inhibition;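 also: potency is read from the fitted curve at half-maximal effect; parasites grown with compound for 72 h before lysis and staining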
# [21] = qHTS for differential inhibitors of proliferation of Plasmodium falciparum line HB3 (AID 1886); conditions: Potency: Plasmodium falciparum HB3 proliferation inhibition;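 also: potency is read from the fitted curve at half-maximal effect; parasites grown with compound for 72 h before SYBR Green readout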
# [22] = target: Ferritin light chain (Equus caballus) (UniProt P02791); assay: qHTS Validation Assay for Identification of Novel General Anesthetics (AID 2323); also: % is scaled to controls: 0 for no effect and ±100 for the full control effect
# Chain of Ferritin light chain (Equus caballus) (P02791 2-175 limits assumed): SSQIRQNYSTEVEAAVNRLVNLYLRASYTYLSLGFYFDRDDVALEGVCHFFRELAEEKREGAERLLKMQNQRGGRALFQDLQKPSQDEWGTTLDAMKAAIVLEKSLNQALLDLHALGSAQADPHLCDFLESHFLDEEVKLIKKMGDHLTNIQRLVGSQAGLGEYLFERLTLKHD
# How it was run: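 10 uM horse-spleen apoferritin + 1-AMA (50% saturated, PBS); cpd pin-transferred, 10 min RT. Ex 380/Em 535 nm endpoint. Activity normalized between free 1-AMA and 1-AMA/apoferritin; 4-parameter Hill fit of concentration-response.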
# [23] = target: RecQ-like DNA helicase BLM (Homo sapiens) (UniProt P54132); assay: qHTS Validation Assay for Inhibitors of Bloom's syndrome helicase (BLM) (AID 2364);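 also: plate controls were DMSO vehicle for no effect and enzyme-free control for full effect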
# Chain of RecQ-like DNA helicase BLM (Homo sapiens) (P54132 whole entry, looked up): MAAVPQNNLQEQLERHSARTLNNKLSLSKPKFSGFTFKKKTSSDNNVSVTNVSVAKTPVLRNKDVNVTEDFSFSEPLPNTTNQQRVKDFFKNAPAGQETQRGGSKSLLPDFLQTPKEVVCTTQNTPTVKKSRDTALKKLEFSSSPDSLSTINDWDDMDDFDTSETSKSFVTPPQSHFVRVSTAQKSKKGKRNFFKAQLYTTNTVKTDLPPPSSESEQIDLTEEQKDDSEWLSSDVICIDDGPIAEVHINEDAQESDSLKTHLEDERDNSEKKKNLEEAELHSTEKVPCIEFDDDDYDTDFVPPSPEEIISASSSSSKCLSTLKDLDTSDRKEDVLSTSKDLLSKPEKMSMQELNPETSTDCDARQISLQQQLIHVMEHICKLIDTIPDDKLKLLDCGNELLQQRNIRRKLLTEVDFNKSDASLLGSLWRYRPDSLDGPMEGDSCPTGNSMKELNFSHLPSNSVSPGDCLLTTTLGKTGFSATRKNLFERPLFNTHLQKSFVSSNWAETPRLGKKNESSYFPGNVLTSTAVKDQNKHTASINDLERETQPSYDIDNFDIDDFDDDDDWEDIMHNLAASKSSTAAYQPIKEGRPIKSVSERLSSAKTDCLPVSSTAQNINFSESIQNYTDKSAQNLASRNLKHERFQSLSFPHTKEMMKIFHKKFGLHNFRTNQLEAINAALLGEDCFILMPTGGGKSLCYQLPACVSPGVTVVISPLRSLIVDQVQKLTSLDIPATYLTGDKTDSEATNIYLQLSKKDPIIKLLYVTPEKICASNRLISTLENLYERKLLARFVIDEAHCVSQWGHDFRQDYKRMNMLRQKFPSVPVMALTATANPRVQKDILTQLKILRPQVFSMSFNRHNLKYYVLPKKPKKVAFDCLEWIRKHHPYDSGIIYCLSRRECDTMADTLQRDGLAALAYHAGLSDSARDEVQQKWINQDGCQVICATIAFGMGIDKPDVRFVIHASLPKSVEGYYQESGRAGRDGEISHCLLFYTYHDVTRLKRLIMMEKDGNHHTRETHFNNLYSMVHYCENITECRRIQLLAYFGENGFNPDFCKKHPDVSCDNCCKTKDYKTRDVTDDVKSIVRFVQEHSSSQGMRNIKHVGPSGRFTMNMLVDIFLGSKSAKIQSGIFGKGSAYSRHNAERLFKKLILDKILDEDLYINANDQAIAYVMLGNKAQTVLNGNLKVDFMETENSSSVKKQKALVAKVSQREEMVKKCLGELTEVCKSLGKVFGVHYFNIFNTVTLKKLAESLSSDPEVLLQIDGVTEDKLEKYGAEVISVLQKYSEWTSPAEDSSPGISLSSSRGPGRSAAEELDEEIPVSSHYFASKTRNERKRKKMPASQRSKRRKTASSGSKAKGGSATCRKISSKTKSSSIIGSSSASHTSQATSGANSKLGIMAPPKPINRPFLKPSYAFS
# How it was run: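 50 nM BLM preincubated 15 min at room temperature with compound in pH 8.0 Tris buffer containing 2.5 ug/ml poly(dI-dC); started with 200 nM TAMRA/BHQ-2 forked duplex and 2 mM ATP (final). Unwinding read as TAMRA fluorescence increase, two reads 2 h apart.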
# [24] = Quantitative high throughput screen for delayed death inhibitors of the malarial parasite plastid, 96 hour incubation (AID 488745);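 also: luciferase-expressing P. falciparum in erythrocytes at 2% hematocrit and 0.1% parasitemia; % is scaled to controls: 0 for no effect and ±100 for the full control effect; nearly all actives have a fitted effect of over 70% in size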
# How it was run: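 Luciferase-expressing P. falciparum, infected RBCs 2% Hct/0.1% parasitemia (final); 96 h cpd exposure, 37 C, 5% CO2; RPMI 1640 + 0.5% Albumax, bicarbonate, gentamycin. Readout: luminescence loss = growth inhibition.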
# [25] = Quantitative high throughput screen for delayed death inhibitors of the malarial parasite plastid, 48 hour incubation (AID 488752); also: potency is read from the fitted curve at half-maximal effect; nearly all actives have a fitted effect of over 65% in size
# How it was run: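 Luciferase-expressing P. falciparum in RBCs, 2% Hct, 0.1% parasitemia final; RPMI 1640 + 0.5% Albumax; 48 h, 37 C, 5% CO2; luminescence readout, signal drop = growth inhibition.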
# [26] = target: Transient receptor potential cation channel subfamily V member 1 (Homo sapiens) (UniProt Q8NER1); assay: HTS Assay for Compounds that Act as Enhancers of the Vanilloid Receptor 1 (AID 488979); also: 0% is about no effect
# Chain of Transient receptor potential cation channel subfamily V member 1 (Homo sapiens) (Q8NER1 whole entry, looked up): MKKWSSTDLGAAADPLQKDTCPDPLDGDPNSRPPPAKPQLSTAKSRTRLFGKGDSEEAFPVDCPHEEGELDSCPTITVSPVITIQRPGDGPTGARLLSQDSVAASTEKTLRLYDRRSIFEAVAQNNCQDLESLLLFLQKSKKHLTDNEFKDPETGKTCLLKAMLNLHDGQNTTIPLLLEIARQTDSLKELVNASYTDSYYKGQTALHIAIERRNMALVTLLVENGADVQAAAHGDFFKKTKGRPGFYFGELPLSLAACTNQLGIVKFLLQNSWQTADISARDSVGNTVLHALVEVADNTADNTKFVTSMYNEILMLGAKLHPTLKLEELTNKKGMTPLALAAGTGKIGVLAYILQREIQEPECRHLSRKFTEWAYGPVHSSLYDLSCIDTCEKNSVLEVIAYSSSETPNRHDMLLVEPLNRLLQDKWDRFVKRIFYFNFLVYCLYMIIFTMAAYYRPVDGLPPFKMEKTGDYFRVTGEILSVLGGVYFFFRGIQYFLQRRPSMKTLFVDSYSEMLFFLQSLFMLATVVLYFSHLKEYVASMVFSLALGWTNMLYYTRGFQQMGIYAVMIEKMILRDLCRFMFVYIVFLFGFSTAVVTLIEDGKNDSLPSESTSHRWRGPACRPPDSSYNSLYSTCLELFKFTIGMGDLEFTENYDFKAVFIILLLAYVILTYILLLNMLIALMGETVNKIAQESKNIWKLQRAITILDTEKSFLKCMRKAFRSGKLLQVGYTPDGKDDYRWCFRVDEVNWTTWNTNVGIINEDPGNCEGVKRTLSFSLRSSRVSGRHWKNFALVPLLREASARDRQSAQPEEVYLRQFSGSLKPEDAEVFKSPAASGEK
# How it was run: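 TRPV1 cells loaded with Fluo-8 calcium dye; compound added and Ca2+ signal (ex 480/em 520 nm) followed 3 min, then capsaicin at EC20 added and read 2 more min to detect enhancement.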
# [27] = target: Thyrotropin-releasing hormone receptor (Homo sapiens) (UniProt P34981); assay: qHTS for Small Molecule Agonists and Allosteric Enhancers of Human TRH Receptor: Validation Screen for Agonists (AID 493127;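 active = calcium activation more than 3 SD above the typical response in the agonist read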;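 also: intracellular calcium rise by fluo-8 fluorescence before TRH EC20 addition; 0% is about no effect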); conditions: TRH receptor agonist cell assay; at 2 µM; stronger effect = higher value
# Chain of Thyrotropin-releasing hormone receptor (Homo sapiens) (P34981 whole entry, looked up): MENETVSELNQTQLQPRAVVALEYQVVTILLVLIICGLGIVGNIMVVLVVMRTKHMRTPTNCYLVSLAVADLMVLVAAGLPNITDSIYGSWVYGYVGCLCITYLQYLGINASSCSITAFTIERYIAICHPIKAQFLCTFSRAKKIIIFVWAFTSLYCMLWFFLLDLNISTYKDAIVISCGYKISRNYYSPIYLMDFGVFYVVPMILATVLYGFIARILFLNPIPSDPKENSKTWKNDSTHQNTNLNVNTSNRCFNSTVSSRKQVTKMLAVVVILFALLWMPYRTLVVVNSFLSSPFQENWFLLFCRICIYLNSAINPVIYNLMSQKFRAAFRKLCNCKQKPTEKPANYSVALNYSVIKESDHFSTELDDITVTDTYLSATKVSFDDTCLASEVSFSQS
# How it was run: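 Read-out: intracellular calcium release measured kinetically by FDSS (fluo-8, ex 480/em 530 nm), 1 reading/s after a 10-cycle baseline. TRHR cells, 2000/well, cultured 18 h at 33.5C, dye-loaded at room temp. Compound-evoked positive calcium signal flags agonists.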
# [28] = target: Galactokinase (Homo sapiens) (UniProt P51570); assay: qHTS Validation Assay for Inhibitors of Human Galactokinase (GALK) (AID 493189); also: 0% is about no effect
# Chain of Galactokinase (Homo sapiens) (P51570 whole entry, looked up): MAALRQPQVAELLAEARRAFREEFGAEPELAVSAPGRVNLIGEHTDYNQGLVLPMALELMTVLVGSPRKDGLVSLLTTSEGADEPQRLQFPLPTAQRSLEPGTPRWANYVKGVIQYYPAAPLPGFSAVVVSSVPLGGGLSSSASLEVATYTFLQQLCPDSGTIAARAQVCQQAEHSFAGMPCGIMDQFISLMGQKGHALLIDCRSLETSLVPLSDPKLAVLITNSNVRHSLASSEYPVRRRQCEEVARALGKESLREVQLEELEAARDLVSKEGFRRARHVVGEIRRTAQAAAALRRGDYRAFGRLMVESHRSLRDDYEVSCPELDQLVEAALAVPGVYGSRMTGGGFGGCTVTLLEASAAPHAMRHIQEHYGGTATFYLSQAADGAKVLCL
# How it was run: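 Luminescence from leftover ATP (Kinase-Glo Plus, 10 min) served as read-out after a 1 h room-temperature reaction of 5 nM GALK, 100 uM galactose and 35 uM ATP at pH8.0.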
# [29] = Confirmatory qHTS for small molecule stabilizers of the endoplasmic reticulum resident proteome: Secreted ER Calcium Modulated Protein (SERCaMP) assay (AID 1508628); also: potency is read from the fitted curve at half-maximal effect; nearly all actives have a fitted effect of over 40% in size
# How it was run: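 GLuc-SERCaMP-expressing SH-SY5Y cells, pretreated 16 h with compound, are challenged with thapsigargin to empty ER calcium stores; after 4 h, coelenterazine is added directly to the medium and luminescence is imaged.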
compound,measurement,setting,value
c1ccc(N2CCCC3(CCNCC3)C2)nc1,Potency,[1],> 20000 nM (inactive)
same,Potency,[2],> 11400 nM (inactive)
same,outcome,[3],inactive
same,Potency,[4],25100 nM (active)
same,"activity change, negative = inhibition",[5],-27% (inactive)
same,Potency,[6],> 46000 nM (inactive)
same,outcome,[7],inactive
same,"activity change, negative = inhibition",[8]; at 57.5 µM (top of the series),3.94% (inactive)
same,max response,[8]; measured here: cell count channel max response,2.21%
same,max response,[8]; measured here: lipid channel max response,8.95%
same,outcome,[9],inactive
same,max response,[10],-3.57% (inactive)
CCc1nn2c(=O)c(F)c(N3CCNCC3)nc2s1,outcome,[11],inactive
C=CCN1CCc2cccc3c2C1Cc1ccc(O)c(O)c1-3 (stereo unspecified),Potency,[12],inactive
same,outcome,[13],inactive
same,Potency,[14],inactive
same,Potency,[15],2820 nM (active)
same,Potency,[16],2000 nM (active)
same,Potency,[17],2820 nM (active)
same,Potency,[18],2000 nM (active)
same,Potency,[19],2820 nM (active)
same,Potency,[20],2510 nM (active)
same,Potency,[21],2000 nM (active)
same,Potency,[22],inactive
same,outcome,[23],inactive
same,Potency,[24],inactive
same,Potency,[25],10400 nM (active)
same,outcome,[26],inactive
same,activation,[27],-2.75% (inactive)
same,outcome,[28],inactive
same,Potency,[29],39800 nM (active)
